# Measured values from ChEMBL document CHEMBL3433997, “St. Jude Leishmania screening dataset” (2016).
# Legend:
# Type in all cases: functional
# [1] = target: Solute carrier family 2, facilitated glucose transporter member 1 (Homo sapiens) (UniProt P11166); test: ST_JUDE_LEISH: Cytotoxicity at 2uM final concentration against transgenic Leishmania Mexicana promastigotes LmGLUT1 that are glucose transport deficient and complemented with the human glucose transporter GLUT1. Activity is measured by DNA content using SYBR green in vitro
# Solute carrier family 2, facilitated glucose transporter member 1 (Homo sapiens), sequence (P11166 whole entry): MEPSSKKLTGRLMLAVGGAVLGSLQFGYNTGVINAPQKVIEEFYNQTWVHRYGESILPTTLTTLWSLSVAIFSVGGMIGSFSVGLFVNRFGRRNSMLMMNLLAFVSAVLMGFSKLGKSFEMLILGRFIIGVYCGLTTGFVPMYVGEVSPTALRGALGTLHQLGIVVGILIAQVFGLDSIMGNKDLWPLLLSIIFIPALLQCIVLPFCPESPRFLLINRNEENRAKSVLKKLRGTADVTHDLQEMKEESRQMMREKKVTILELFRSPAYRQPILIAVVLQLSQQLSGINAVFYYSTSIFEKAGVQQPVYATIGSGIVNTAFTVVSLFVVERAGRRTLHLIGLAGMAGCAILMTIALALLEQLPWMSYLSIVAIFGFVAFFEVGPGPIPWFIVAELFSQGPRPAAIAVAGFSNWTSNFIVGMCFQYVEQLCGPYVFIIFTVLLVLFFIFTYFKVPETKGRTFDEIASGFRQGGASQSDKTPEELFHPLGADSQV
# [2] = target: Hexose transporter 1 (Plasmodium falciparum) (UniProt O97467); test: ST_JUDE_LEISH: Cytotoxicity at 2uM final concentration against transgenic Leishmania Mexicana promastigotes LmPfHT that are glucose transport deficient and complemented with the Plasmodium falciparum hexose transporter. Activity is measured by DNA content using SYBR green in vitro
# [3] = target: Glucose transporter (Leishmania mexicana) (UniProt O61059); test: ST_JUDE_LEISH: Cytotoxicity at 2uM final concentration against transgenic Leishmania Mexicana promastigotes LmGT2 that are glucose transport deficient and complemented with the L. Mexicana glucose transporter 2. Activity is measured by DNA content using SYBR green in vitro
SMILES,inhibition [1],inhibition [2],inhibition [3]
COc1cc(OC)cc(-c2nn(-c3ccc([N+](=O)[O-])cc3Cl)c(=S)n2Cc2ccco2)c1,-1.56%,-0.65%,2.4%
N=C(N)Nc1nc(-c2cccc(NC(=O)C(F)(F)F)c2)cs1,2.35%,2.8%,3.35%
O=[N+]([O-])c1cccc(CNCC2CCN(Cc3ccc(Cl)c(Cl)c3)CC2)c1,18.2%,9.74%,12.9%
COc1ccc2[nH]c(C)cc(=NN=Cc3ccncc3)c2c1,3.45%,-0.44%,4.43%
O=C(/C=C/c1ccc(Cl)c(Cl)c1)NCCCCCN1CCC(NC(=O)c2cc(Cl)ccc2F)CC1,2.96%,1.12%,-0.02%
C#CCOc1ccc(N2C(N)=NC(N)=NC2(C)C)cc1,2.23%,1.16%,-0.42%
CCc1cn(CCS(C)(=O)=O)c2ccc(C(=O)N[C@@H](Cc3ccccc3)[C@H](O)CNC(C)(C)CCCC(C)C)cc12,5.26%,4.33%,6.22%
O=C(Nc1cccc([N+](=O)[O-])c1)N(Cc1ccc(Cl)c(Cl)c1)C1CCNCC1,5.08%,3.21%,3.8%
CS(=O)(=O)Cc1ccc(Nc2nccc(-c3c(-c4cccc(NC(=O)c5c(F)cccc5F)c4)nn4ccccc34)n2)cc1,38.6%,18.8%,9.09%
O=C(NCCCCN1CCC(c2ccc([N+](=O)[O-])cc2)CC1)c1ccc(NC(=O)c2ccc(Cl)cc2)cc1,4.18%,1.35%,4.06%
CN(C)CCCNc1ccnc2cc(Cl)ccc12,1.15%,0.62%,-1.76%
COc1ccc(O)c(C(=O)c2cnc3c(c2)c(-c2ccc(F)cc2)c(C#N)c(=O)n3C)c1,8.74%,6.89%,4.94%
